Experimental data taken from PubChem BioAssay AID1159580 (chemical genetic matrix, 2015).
Hit rate of the full screen: of about 5,500 compounds, about 2,000 (36%) were called active. Inconclusive results (about 18%) are left out. Cut-off read from the data, not from the text of the source: active = normalized growth mostly below about 0.91 (no sharp cut-off); inconclusive = no clear call, values can overlap the other calls; inactive = mostly above about 0.92. This is one part of the list.

Test: chemical genetic growth profiling, strain panel (AID 1159580);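 note: tested at 20 µM; growth read once vehicle control cultures reached saturation at 30 °C; 1 = growth at the plate median or of vehicle wells; lower values mean less growth of the strain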
Settings: growth OD

Measured: normalized growth

COc1cc(C)c2c(=O)c3c(O)cc(OC)cc3oc2c1
inactive: S. cerevisiae deletion strains, locus YAL013W, strain DEP1, stronger effect = lower value 1.01 | S. cerevisiae deletion strains, locus YBR021W, strain FUR4, stronger effect = lower value 0.968 | S. cerevisiae deletion strains, locus YBR229C, strain ROT2, stronger effect = lower value 1.02 | S. cerevisiae deletion strains, locus YCL029C, strain bik1, stronger effect = lower value 0.991 | S. cerevisiae deletion strains, locus YDL035C, strain GPR1, stronger effect = lower value 1.01 | S. cerevisiae deletion strains, locus YDL074C, strain BRE1, stronger effect = lower value 1.02 | S. cerevisiae deletion strains, locus YDL101C, strain DUN1, stronger effect = lower value 1.02 | S. cerevisiae deletion strains, locus YDL134C, strain PPH21, stronger effect = lower value 1.01 | S. cerevisiae deletion strains, locus YDL185W, strain tfp1, stronger effect = lower value 0.991 | S. cerevisiae deletion strains, locus YDL192W, strain arf1, stronger effect = lower value 0.986 | S. cerevisiae deletion strains, locus YDR101C, strain arx1, stronger effect = lower value 0.981 | S. cerevisiae deletion strains, locus YDR150W, strain NUM1, stronger effect = lower value 1.02 | S. cerevisiae deletion strains, locus YDR162C, strain NBP2, stronger effect = lower value 1.02 | S. cerevisiae deletion strains, locus YDR318W, strain mcm21, stronger effect = lower value 0.986 | S. cerevisiae deletion strains, locus YDR388W, stronger effect = lower value 0.981 | S. cerevisiae deletion strains, locus YDR502C, strain sam2, stronger effect = lower value 0.982 | S. cerevisiae deletion strains, locus YEL061C, strain CIN8, stronger effect = lower value 1.01 | S. cerevisiae deletion strains, locus YER110C, stronger effect = lower value 0.977 | S. cerevisiae deletion strains, locus YER155C, strain BEM2, stronger effect = lower value 1 | S. cerevisiae deletion strains, locus YER167W, strain BCK2, stronger effect = lower value 1.01 | S. cerevisiae deletion strains, locus YGL078C, strain dbp3, stronger effect = lower value 0.976 | S. cerevisiae deletion strains, locus YGL086W, strain mad1, stronger effect = lower value 0.982 | S. cerevisiae deletion strains, locus YGL248W, strain PDE1, stronger effect = lower value 1.02 | S. cerevisiae deletion strains, locus YGR078C, strain PAC10, stronger effect = lower value 1 | S. cerevisiae deletion strains, locus YGR135W, strain pre9, stronger effect = lower value 0.977 | S. cerevisiae deletion strains, locus YGR229C, strain SMI1, stronger effect = lower value 0.996 | S. cerevisiae deletion strains, locus YGR252W, strain gcn5, stronger effect = lower value 0.929 | S. cerevisiae deletion strains, locus YHR030C, strain SLT2, stronger effect = lower value 1.01 | S. cerevisiae deletion strains, locus YHR079C, strain IRE1 (second series), stronger effect = lower value 0.977 | S. cerevisiae deletion strains, locus YHR094C, strain hxt1, stronger effect = lower value 0.991 | S. cerevisiae deletion strains, locus YHR129C, strain ARP1, stronger effect = lower value 1.01 | S. cerevisiae deletion strains, locus YHR200W, strain rpn10, stronger effect = lower value 0.975 | S. cerevisiae deletion strains, locus YIL066C, strain RNR3, stronger effect = lower value 1.01 | S. cerevisiae deletion strains, locus YIL073C, strain SPO22, stronger effect = lower value 0.967 | S. cerevisiae deletion strains, locus YIL125W, strain kgd1, stronger effect = lower value 0.984 | S. cerevisiae deletion strains, locus YIR030C, strain dcg1, stronger effect = lower value 0.994 | S. cerevisiae deletion strains, locus YJL095W, strain BCK1, stronger effect = lower value 0.995 | S. cerevisiae deletion strains, locus YJL134W, strain LCB3, stronger effect = lower value 1.01 | S. cerevisiae deletion strains, locus YJL168C, strain set2, stronger effect = lower value 0.982 | S. cerevisiae deletion strains, locus YJL187C, strain SWE1 (second series), stronger effect = lower value 1.02 | S. cerevisiae deletion strains, locus YJR043C, strain POL32, stronger effect = lower value 0.999 | S. cerevisiae deletion strains, locus YJR075W, strain HOC1, stronger effect = lower value 1.01 | S. cerevisiae deletion strains, locus YKL009W, strain mrt4, stronger effect = lower value 0.984 | S. cerevisiae deletion strains, locus YKL068W, stronger effect = lower value 0.993 | S. cerevisiae deletion strains, locus YKL085W, strain MDH1 (second series), stronger effect = lower value 1.03 | S. cerevisiae deletion strains, locus YKL085W, strain MDH1, stronger effect = lower value 1.03 | S. cerevisiae deletion strains, locus YKL190W, strain CNB1, stronger effect = lower value 1.01 | S. cerevisiae deletion strains, locus YKR001C, strain vps1, stronger effect = lower value 0.982 | S. cerevisiae deletion strains, locus YLR039C, strain RIC1, stronger effect = lower value 1.04 | S. cerevisiae deletion strains, locus YLR058C, strain SHM2, stronger effect = lower value 1.02 | S. cerevisiae deletion strains, locus YLR102C, strain apc9, stronger effect = lower value 0.982 | S. cerevisiae deletion strains, locus YLR262C, strain YPT6, stronger effect = lower value 1.04 | S. cerevisiae deletion strains, locus YLR268W, strain sec22, stronger effect = lower value 0.987 | S. cerevisiae deletion strains, locus YLR330W, strain CHS5, stronger effect = lower value 1.02 | S. cerevisiae deletion strains, locus YLR342W, strain FKS1 (second series), stronger effect = lower value 0.996 | S. cerevisiae deletion strains, locus YLR371W, strain rom2, stronger effect = lower value 0.984 | S. cerevisiae deletion strains, locus YLR418C, strain cdc73, stronger effect = lower value 0.981 | S. cerevisiae deletion strains, locus YML016C, strain PPZ1, stronger effect = lower value 1.02 | S. cerevisiae deletion strains, locus YML032C, strain rad52, stronger effect = lower value 0.978 | S. cerevisiae deletion strains, locus YML124C, strain tub3, stronger effect = lower value 0.985 | S. cerevisiae deletion strains, locus YMR078C, strain ctf18, stronger effect = lower value 0.993 | S. cerevisiae deletion strains, locus YMR223W, strain ubp8, stronger effect = lower value 0.98 | S. cerevisiae deletion strains, locus YMR263W, strain SAP30, stronger effect = lower value 1.01 | S. cerevisiae deletion strains, locus YMR307W, strain GAS1, stronger effect = lower value 0.976 | S. cerevisiae deletion strains, locus YNL067W, strain RPL9B, stronger effect = lower value 1.01 | S. cerevisiae deletion strains, locus YNL128W, strain TEP1, stronger effect = lower value 1.01 | S. cerevisiae deletion strains, locus YNL153C, strain GIM3, stronger effect = lower value 1.01 | S. cerevisiae deletion strains, locus YNL233W, strain BNI4, stronger effect = lower value 1.01 | S. cerevisiae deletion strains, locus YNL250W, strain rad50, stronger effect = lower value 0.992 | S. cerevisiae deletion strains, locus YNL271C, strain bni1, stronger effect = lower value 0.98 | S. cerevisiae deletion strains, locus YNL298W, strain CLA4, stronger effect = lower value 0.976 | S. cerevisiae deletion strains, locus YNL307C, strain MCK1, stronger effect = lower value 0.981 | S. cerevisiae deletion strains, locus YNL322C, strain KRE1, stronger effect = lower value 1.01 | S. cerevisiae deletion strains, locus YNR052C, strain pop2, stronger effect = lower value 0.978 | S. cerevisiae deletion strains, locus YOL006C, strain TOP1, stronger effect = lower value 1.05 | S. cerevisiae deletion strains, locus YOL012C, strain htz1 1.37 | S. cerevisiae deletion strains, locus YOL147C, strain pex11, stronger effect = lower value 0.985 | S. cerevisiae deletion strains, locus YOR061W, strain CKA2, stronger effect = lower value 1.02 | S. cerevisiae deletion strains, locus YOR069W, strain VPS5, stronger effect = lower value 1.01 | S. cerevisiae deletion strains, locus YOR136W, strain idh2, stronger effect = lower value 0.979 | S. cerevisiae deletion strains, locus YOR144C, strain elg1, stronger effect = lower value 0.99 | S. cerevisiae deletion strains, locus YOR184W, strain ser1, stronger effect = lower value 0.969 | S. cerevisiae deletion strains, locus YOR316C, strain cot1, stronger effect = lower value 0.982 | S. cerevisiae deletion strains, locus YPL055C, strain LGE1, stronger effect = lower value 1.01 | S. cerevisiae deletion strains, locus YPL241C, strain CIN2, stronger effect = lower value 0.99 | S. cerevisiae deletion strains, locus YPR119W, strain clb2, stronger effect = lower value 0.98 | S. cerevisiae deletion strains, locus YPR141C, strain kar3, stronger effect = lower value 1 | S. cerevisiae deletion strains, locus YPR163C, strain tif3, stronger effect = lower value 0.988 | S. cerevisiae deletion strains, locus YPR167C, strain met16, stronger effect = lower value 0.985 | S. cerevisiae deletion strains, strain wtn01, stronger effect = lower value 0.986 | S. cerevisiae strains, strain wild type, stronger effect = lower value 1.01
